# Experimental data: PubChem BioAssay (NCATS)
# Results filed as inconclusive are left out. A call without a number means that no potency is given here. Calls of active or inactive are those of the source. Calls follow the shape of the dose curve; as a rule, active = well fitted curve in the direction sought with a large enough effect; inconclusive = small, poorly fitted or top-dose-only effect, or another doubt; inactive = no such curve, though single readings can be large; an effect the other way counts as inactive or inconclusive.
# Experiments:
# [1] = Quantitative High-Throughput drug screen in 47 multiple myeloma cell lines against the NCATS MIPE library collection: PCM6_Riken cell viability assay (AID 1919870); also: nearly all actives have a fitted effect of over 30% in size; also: potency is read from the fitted curve at half-maximal effect
# Method in brief: (§1)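 ATP-based CellTiter-Glo luminescence after 48 h drug exposure (37 °C, 5% CO2) of 500 myeloma cells per well. DMSO-only wells set 100% viability, media-only wells 0%; MIPE 4.0 library added by pin tool.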
# [2] = Quantitative High-Throughput drug screen in 47 multiple myeloma cell lines against the NCATS MIPE library collection: OPM2_DSMZ cell viability assay (AID 1919872); also: nearly all actives have a fitted effect of over 30% in size; also: potency is read from the fitted curve at half-maximal effect
# Method in brief: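 Myeloma cell lines, 500 cells per well, exposed to MIPE 4.0 library compounds for 48 h at 37C, 5% CO2. Viability from ATP by CellTiter-Glo luminescence; normalised to DMSO (100%) and media-only (0%) wells.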
# [3] = Quantitative High-Throughput drug screen in 47 multiple myeloma cell lines against the NCATS MIPE library collection: KMS11_JCRBsus cell viability assay (AID 1919873); also: nearly all actives have a fitted effect of over 50% in size; also: potency is read from the fitted curve at half-maximal effect
# Method in brief: as §1
# [4] = Quantitative High-Throughput drug screen in 47 multiple myeloma cell lines against the NCATS MIPE library collection: RPMI8226_ATCC cell viability assay (AID 1919871); also: nearly all actives have a fitted effect of over 30% in size
# Method in brief: as §1
# [5] = Quantitative High-Throughput drug screen in 47 multiple myeloma cell lines against the NCATS MIPE library collection: KMS28BM_JCRB cell viability assay (AID 1919874); also: nearly all actives have a fitted effect of over 35% in size; also: potency is read from the fitted curve at half-maximal effect
# Method in brief: as §1
# [6] = Quantitative High-Throughput drug screen in 47 multiple myeloma cell lines against the NCATS MIPE library collection: PE2_PLB cell viability assay (AID 1919869); also: nearly all actives have a fitted effect of over 35% in size; also: potency is read from the fitted curve at half-maximal effect
# Method in brief: as §1
# [7] = biological target: Cytochrome P450 3A4 (Homo sapiens) (UniProt P08684); test: qHTS for inhibitors of CYP3A4 against the NCATS DSHEA and TCM libraries (AID 1919971);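 also: inhibition lowers luminescence from luciferin made by CYP3A4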
# Chain of Cytochrome P450 3A4 (Homo sapiens) (P08684 whole entry, looked up, canonical isoform): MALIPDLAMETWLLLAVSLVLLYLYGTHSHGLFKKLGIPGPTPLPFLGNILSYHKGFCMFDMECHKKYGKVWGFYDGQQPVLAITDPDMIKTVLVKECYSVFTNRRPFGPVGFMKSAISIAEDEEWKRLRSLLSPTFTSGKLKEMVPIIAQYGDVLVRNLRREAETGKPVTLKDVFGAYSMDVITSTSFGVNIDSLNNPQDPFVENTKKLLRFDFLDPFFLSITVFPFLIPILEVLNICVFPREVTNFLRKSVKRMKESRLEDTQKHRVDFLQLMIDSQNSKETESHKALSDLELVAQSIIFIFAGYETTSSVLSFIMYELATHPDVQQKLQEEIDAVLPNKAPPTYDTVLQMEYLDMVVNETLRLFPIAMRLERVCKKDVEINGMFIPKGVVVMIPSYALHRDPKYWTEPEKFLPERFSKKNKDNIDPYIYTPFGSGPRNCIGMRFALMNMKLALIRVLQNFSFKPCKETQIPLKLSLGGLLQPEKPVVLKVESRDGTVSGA
# Method in brief: (§2)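 Concentration-response screening with isoform-matched pro-luciferin substrates. The CYP reaction was initiated by NADPH regenerating solution and ran 30-45 min in darkness at room temperature.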
# [8] = biological target: Cytochrome P450 2D6 (Homo sapiens) (UniProt P10635); test: qHTS for inhibitors of CYP2D6 against the NCATS DSHEA and TCM libraries (AID 1919972)
# Chain of Cytochrome P450 2D6 (Homo sapiens) (P10635 whole entry, looked up): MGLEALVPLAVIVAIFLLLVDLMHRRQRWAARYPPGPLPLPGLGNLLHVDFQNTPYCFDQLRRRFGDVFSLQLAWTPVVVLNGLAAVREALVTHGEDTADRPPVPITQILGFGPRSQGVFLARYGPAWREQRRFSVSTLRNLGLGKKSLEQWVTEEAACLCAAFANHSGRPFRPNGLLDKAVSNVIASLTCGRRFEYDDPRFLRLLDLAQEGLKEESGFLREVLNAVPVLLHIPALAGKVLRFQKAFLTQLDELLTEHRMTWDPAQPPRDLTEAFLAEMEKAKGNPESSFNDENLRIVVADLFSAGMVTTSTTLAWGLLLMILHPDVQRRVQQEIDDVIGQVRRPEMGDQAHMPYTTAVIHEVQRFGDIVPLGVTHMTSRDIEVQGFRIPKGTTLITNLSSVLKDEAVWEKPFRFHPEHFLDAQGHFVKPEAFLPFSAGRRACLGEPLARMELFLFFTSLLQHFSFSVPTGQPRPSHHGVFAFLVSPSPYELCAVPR
# Method in brief: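 CYP2D6 enzyme with pro-luciferin substrate in manufacturer buffer (typically 100 mM KPO4), preincubated 15 min RT with substances (most at 19.5 nM upward); NADPH regeneration system (1x) started 30–45 min RT reaction; P450-Glo luminescence read after 30 min; quinidine as intraplate control.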
# [9] = biological target: Cytochrome P450 2C9 (Homo sapiens) (UniProt P11712); test: qHTS for inhibitors of CYP2C9 against the NCATS DSHEA and TCM libraries (AID 1919973);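 also: luminogenic pro-luciferin CYP2C9 substrate turned into luciferin with NADPH regeneration; series mostly up to about 34 µM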
# Chain of Cytochrome P450 2C9 (Homo sapiens) (P11712 whole entry, looked up): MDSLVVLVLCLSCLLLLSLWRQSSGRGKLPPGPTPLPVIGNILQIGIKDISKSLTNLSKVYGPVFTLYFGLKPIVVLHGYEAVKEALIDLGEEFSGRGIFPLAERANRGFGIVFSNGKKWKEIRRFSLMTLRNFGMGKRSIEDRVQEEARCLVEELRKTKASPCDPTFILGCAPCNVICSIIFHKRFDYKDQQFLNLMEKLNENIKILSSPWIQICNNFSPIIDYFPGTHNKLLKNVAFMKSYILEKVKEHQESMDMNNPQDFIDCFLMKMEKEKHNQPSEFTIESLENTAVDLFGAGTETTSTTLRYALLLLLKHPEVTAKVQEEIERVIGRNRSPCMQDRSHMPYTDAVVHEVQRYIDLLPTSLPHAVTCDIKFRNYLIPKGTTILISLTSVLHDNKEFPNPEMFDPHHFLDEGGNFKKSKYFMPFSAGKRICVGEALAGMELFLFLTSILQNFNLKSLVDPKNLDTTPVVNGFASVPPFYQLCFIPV
# Method in brief: as §2
smiles,measurement,setting,value
COc1cc2c(cc1OC)CN(CCc1ccc(NC(=O)c3cc(OC)c(OC)cc3NC(=O)c3cnc4ccccc4c3)cc1)CC2,Potency,[1],18.7 µM (active)
same,Potency,[2],inactive
Clc1ccc(COC(Cn2ccnc2)c2ccc(Cl)cc2Cl)cc1 (stereo not given),Potency,[1],20.9 µM (active)
same,Potency,[2],inactive
NC(=O)c1ccc2nc(-c3ccc(Oc4ccc(Cl)cc4)cc3)[nH]c2c1,Potency,[1],inactive
same,Potency,[3],11.8 µM (active)
CN1CCN(CCOc2cc(OC3CCOCC3)c3c(Nc4c(Cl)ccc5c4OCO5)ncnc3c2)CC1,Potency,[1],9.35 µM (active)
same,Potency,[2],inactive
same,Potency,[3],23.5 µM (active)
CC(C)n1cnc2c(NCCCCCCNC(=O)OC(C)(C)C)nc(NCCO)nc21,Potency,[1],16.6 µM (active)
O=c1cc(-c2ccccc2)oc2cc(O)cc(O)c12,Potency,[1],20.9 µM (active)
same,Potency,[4],inactive
same,Potency,[2],inactive
same,Potency,[5],inactive
CCn1c(C(=O)N(C2CC2)C2CC2)cc2c3c(ncn3C)c(Nc3cc(C)n(C)n3)nc21,Potency,[6],16.6 µM (active)
same,Potency,[5],inactive
NC(=O)c1cnc(-c2ccc(C3(N)CCC3)cc2)c(-c2ccccc2)c1,Potency,[1],1.32 µM (active)
same,Potency,[2],20.9 µM (active)
O=C1C[C@@H](c2ccc(O)cc2)Oc2cc(O)cc(O)c21,Potency,[1],inactive
same,Potency,[4],inactive
same,Potency,[2],inactive
same,Potency,[3],inactive
same,Potency,[5],inactive
Cc1cc(OCCCc2c(C(=O)O)n(Cc3cccnc3)c3c(-c4c(COc5ccc(N6CCN([S+](C)(=O)[O-])CC6)cc5)nn(C)c4C)cccc23)cc(C)c1Cl,Potency,[1],20.9 µM (active)
same,Potency,[2],10.5 µM (active)
same,Potency,[3],23.5 µM (active)
same,Potency,[5],23.5 µM (active)
Cc1ccc(C(C)(O)c2nc3ccccc3s2)c(C)c1 (stereo not given),Potency,[1],inactive
same,Potency,[4],inactive
same,Potency,[2],inactive
same,Potency,[3],inactive
Clc1cc(Cl)cc(CNc2ncncc2-c2ccc3c(c2)OCO3)c1,Potency,[6],20.9 µM (active)
same,Potency,[3],16.6 µM (active)
Nc1ncnc2c1nc(Cl)n2[C@@H]1O[C@H](CO)[C@@H](O)[C@@H]1O,Potency,[6],0.235 µM (active)
same,Potency,[3],20.9 µM (active)
same,Potency,[5],13.2 µM (active)
COc1cc(O)c2c(c1)C(=O)c1cc(C)cc(O)c1C2=O,Potency,[1],inactive
same,Potency,[4],inactive
same,Potency,[2],inactive
same,outcome,[7],inactive
same,outcome,[8],inactive
same,outcome,[9],inactive
Nc1ncnc2ccccc12,Potency,[1],20.9 µM (active)
same,Potency,[2],inactive
same,Potency,[3],inactive
same,Potency,[5],inactive
CN1C[C@H]2c3ccccc3Oc3ccc(Cl)cc3[C@@H]2C1,Potency,[1],11.8 µM (active)
same,Potency,[4],inactive
same,Potency,[2],inactive
O=c1c(-c2ccc(O)cc2)coc2cc(O[C@@H]3O[C@H](CO)[C@H](O)[C@H](O)[C@H]3O)ccc12,Potency,[1],inactive
same,Potency,[4],inactive
same,Potency,[2],inactive
same,Potency,[3],inactive
same,Potency,[5],inactive
same,outcome,[7],inactive
same,outcome,[8],inactive
NS(=O)(=O)c1ccc(NC2=CC(=O)c3ccccc3C2=O)cc1,Potency,[6],14.8 µM (active)
same,Potency,[2],inactive
same,Potency,[5],inactive
O=C(Nc1ccccc1Br)N[C@@H]1CCN(c2ccc(C(F)(F)F)cn2)C1,Potency,[6],18.7 µM (active)
same,Potency,[2],inactive
same,Potency,[5],20.9 µM (active)
CC(C(=O)O)c1ccc(-c2ccccc2)c(F)c1 (stereo not given),Potency,[1],14.8 µM (active)
same,Potency,[4],inactive
same,Potency,[2],inactive
same,Potency,[5],14.8 µM (active)
Cc1c[nH]c(C=C2C(=O)Nc3ccccc32)c1CCC(=O)O,Potency,[1],20.9 µM (active)
same,Potency,[4],inactive
same,Potency,[3],33.2 µM (active)
COc1ccc(-c2coc3cc(O)ccc3c2=O)cc1,Potency,[1],inactive
same,Potency,[4],inactive
same,Potency,[2],inactive
same,Potency,[3],18.7 µM (active)
same,outcome,[7],inactive
same,outcome,[8],inactive
same,outcome,[9],inactive
Cc1ccccc1C(C(=O)NC1CCCCC1)N(C(=O)Cn1ccnc1C)c1cccc(F)c1 (stereo not given),Potency,[6],inactive
same,Potency,[3],inactive
CN(C)Cc1ccc(-c2nc3cccc4c3n2CCNC4=O)cc1,Potency,[1],14.8 µM (active)
same,Potency,[3],26.4 µM (active)
